Here are results for 17 compounds from PubChem BioAssay (EPA / NIEHS).

Several values for one entry are separate records, joined by “and”; a condition that tells them apart may be missing. Identical values can stand only once. Records with an inconclusive call do not appear. A structure can be active in one record and inactive in another. Activity calls are given as the source filed them. Rule for the calls: active = hit-call score of the fitted dose curve at least 0.9, where 1 is the maximum; inactive = score below 0.9.

Assay [1] has as its target Nuclear respiratory factor 1 (Homo sapiens) (UniProt Q16656). Description: ATG_NRF1_CIS: Attagene CIS-FACTORIAL HepG2 Assay for human Nuclear Respiratory Factor 1 (NRF1) Orphan Gene (AID 2282987). To be noted: HepG2 NRF1 cis-element reporter, Attagene multiplex; actives raise or lower the signal. Summed up:
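Fluorescence intensity of labelled reporter cDNA fragments, resolved by capillary electrophoresis, served as readout for NRF1 cis-element activity. Transiently transfected HepG2 cells were dosed for 24 hours; activity in either direction was fitted against DMSO negative control.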

Assay [2] can be described thus: ATG_NFI_CIS: Attagene CIS-FACTORIAL HepG2 Assay for human Nuclear Factor I (NFI) (AID 2282989). To be noted: HepG2 cis-regulatory reporter, NFI response element transcription; actives raise or lower the signal. The gist of the method:
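Cells: human liver HepG2, transiently transfected with promoter-regulated reporter transcription units. Exposure 24 h. Detection: fluorescent RT-PCR products separated by capillary electrophoresis, normalised to DMSO negative control.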

The target in assay [3] is Myc proto-oncogene protein (Homo sapiens) (UniProt P01106). Description: ATG_Myc_CIS: Attagene CIS-FACTORIAL HepG2 Assay for human Myelocytomatosis (Myc) Proto-Oncogene Transcription Factor (AID 2282990). The settings on record: HepG2, Attagene cis-reporter transcription factor activity; actives raise or lower the signal. Summed up: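 Read-out: fluorescent reporter mRNA fragments resolved by capillary electrophoresis after RT-PCR. Human HepG2 liver cells carried transfected cis-element reporter units and were dosed for 24 h. Gain or loss of signal fitted relative to DMSO baseline.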

Assay [4] can be described thus: ATG_NF_kB_CIS: Attagene CIS-FACTORIAL HepG2 Assay for human Nuclear Factor Kappa B (NF-kB) (AID 2282991). To be noted: HepG2 Attagene cis-factorial NF-kB reporter mRNA; actives raise or lower the signal. The gist of the method: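 Endogenous transcription factor activity in HepG2 was captured via cis-regulated reporter constructs; after 24 h dosing, reporter mRNA was reverse-transcribed, amplified, fluorescently labelled and sized by capillary electrophoresis, with activity fitted bidirectionally relative to DMSO.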

Assay [5] is described as follows: ATG_NRF2_ARE_CIS: Attagene CIS-FACTORIAL HepG2 Assay for human Nuclear Factor Erythroid 2 Related Factor 2 (NFR2) response to Antioxidant Response Elements (ARE) (AID 2282992). The settings on record: HepG2 Attagene ARE/NRF2 reporter, transcription factor activity; actives raise or lower the signal. The gist of the method: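 Multiplexed reporter mRNA profiling in HepG2 after a 24 h chemical exposure. Curves fitted in both directions relative to DMSO negative control.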

Assay [6] can be described thus: ATG_Oct_MLP_CIS: Attagene CIS-FACTORIAL HepG2 Assay for human Octamer-Binding Transcription Factor (Oct) (AID 2282993). The settings on record: HepG2 Attagene cis-factorial Oct reporter, mRNA; actives raise or lower the signal. The gist of the method: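 HepG2, transient MRTU transfection, cis promoter elements; 24 h dosing; RT-PCR/CE fluorescence read-out of reporter mRNA; fit both directions vs DMSO.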

The target of assay [7] is Cellular tumor antigen p53 (Homo sapiens) (UniProt P04637). Description: ATG_p53_CIS: Attagene CIS-FACTORIAL HepG2 Assay for human p53 Transcription Factor (AID 2282994). The settings on record: HepG2 p53 cis-element reporter, Attagene mRNA; actives raise or lower the signal. The gist of the method:
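Multiplexed reporter mRNA assay in human HepG2 liver cells; cis-regulated units report endogenous factor activity. Values come from bidirectional curve fitting against DMSO negative control after 24 h treatment.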

A short description of assay [8]: BSK_3C_TissueFactor: BioMAP Diversity Plus: 3C Assay for Tissue Factor Biomarker Activity (AID 2282997). To be noted: BioMAP 3C HUVEC, tissue factor biomarker readout; actives raise or lower the signal. Summed up:
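HUVEC were treated 24 h, then surface tissue factor measured by ELISA and fitted bidirectionally against DMSO. Parallel SRB total-protein staining assessed overt cytotoxicity at the same time point.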

A short description of assay [9]: BSK_3C_uPAR: BioMAP Diversity Plus: 3C Assay for Urokinase-type plasminogen activator receptor (uPAR) Biomarker Activity (AID 2282998). To be noted: BioMAP 3C HUVEC, uPAR biomarker ELISA; actives raise or lower the signal. The gist of the method:
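A multiplexed primary-cell system built on human umbilical vein endothelium was used, with chemical present for 24 h before reading. Cell-surface uPAR was detected by ELISA; signal change in either direction counted against DMSO.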
Background: In an ELISA, binding on a coated surface is turned into a signal by an enzyme label.

Assay [10] in a line: ATG_M_61_TRANS: Attagene TRANS-FACTORIAL HepG2 Assay for M61 Transcription Factor (Internal Marker) (AID 2282988). The settings on record: HepG2 Attagene TRANS M61 internal marker reporter. As to the method: ATG_TRANS is a cell-based, multiplexed-readout assay that uses HepG2, a human liver cell line, with measurements taken at 24 hours after chemical dosing in a 24-well plate.ATG_M_61_TRANS is one of 30 assay component(s) measured or calculated from the ATG_TRANS assay. It is designed to make measurements of mRNA induction, a form of inducible reporter, as detected with fluorescence intensity signals by Reverse transcription polymerase chain reaction (RT-PCR) and Capillary electrophoresis technology.Data from the assay component ATG_M_61_TRANS was analyzed into 1 assay endpoint. This assay endpoint, ATG_M_61_TRANS, was analyzed in the positive analysis fitting direction relative to DMSO as the negative control and baseline of activity. […] Furthermore, this assay endpoint can be referred to as a secondary readout, because this assay has produced multiple assay endpoints where this one serves a background control function. […]
Human liver HepG2 cells are transiently transfected with multiple reporter transcription units (MRTUs) in 6-well plates using FuGene 6 reagent (Roche; 3 ml FuGene/1 mg DNA). […] A major difference between the CIS and TRANS system is that in CIS activities of endogenous TFs are measured, whereas the TRANS assay evaluates changes in activities of exogenous, chimeric NR-Gal4 proteins. […]

Sequence of Myc proto-oncogene protein (Homo sapiens) (P01106 whole entry, looked up, the tested form may be a part): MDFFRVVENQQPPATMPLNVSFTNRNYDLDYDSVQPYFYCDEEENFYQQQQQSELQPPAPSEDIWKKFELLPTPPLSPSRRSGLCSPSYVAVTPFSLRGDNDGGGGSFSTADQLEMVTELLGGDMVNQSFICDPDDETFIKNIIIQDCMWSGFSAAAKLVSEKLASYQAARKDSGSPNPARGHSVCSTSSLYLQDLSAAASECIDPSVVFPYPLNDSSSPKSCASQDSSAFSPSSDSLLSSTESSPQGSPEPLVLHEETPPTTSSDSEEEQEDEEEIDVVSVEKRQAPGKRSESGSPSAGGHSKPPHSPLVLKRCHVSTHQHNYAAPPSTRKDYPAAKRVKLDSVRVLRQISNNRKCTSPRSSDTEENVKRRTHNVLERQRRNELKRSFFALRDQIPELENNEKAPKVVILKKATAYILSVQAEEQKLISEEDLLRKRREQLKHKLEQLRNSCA
Sequence of Nuclear respiratory factor 1 (Homo sapiens) (Q16656 whole entry, looked up, the tested form may be a part): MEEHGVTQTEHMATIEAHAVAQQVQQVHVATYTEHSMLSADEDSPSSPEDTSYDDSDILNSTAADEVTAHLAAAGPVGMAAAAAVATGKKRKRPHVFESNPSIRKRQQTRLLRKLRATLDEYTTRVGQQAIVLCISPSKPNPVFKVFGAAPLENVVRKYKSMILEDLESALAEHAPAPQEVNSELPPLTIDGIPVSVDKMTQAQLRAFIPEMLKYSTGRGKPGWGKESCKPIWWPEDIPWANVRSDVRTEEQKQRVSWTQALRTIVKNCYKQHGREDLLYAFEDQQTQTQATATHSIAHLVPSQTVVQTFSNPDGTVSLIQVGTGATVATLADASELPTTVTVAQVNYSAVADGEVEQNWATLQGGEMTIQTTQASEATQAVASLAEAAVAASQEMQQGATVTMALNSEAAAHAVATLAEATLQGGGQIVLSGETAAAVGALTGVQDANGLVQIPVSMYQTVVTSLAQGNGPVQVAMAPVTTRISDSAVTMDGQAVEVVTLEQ
Sequence of Cellular tumor antigen p53 (Homo sapiens) (P04637 whole entry, looked up): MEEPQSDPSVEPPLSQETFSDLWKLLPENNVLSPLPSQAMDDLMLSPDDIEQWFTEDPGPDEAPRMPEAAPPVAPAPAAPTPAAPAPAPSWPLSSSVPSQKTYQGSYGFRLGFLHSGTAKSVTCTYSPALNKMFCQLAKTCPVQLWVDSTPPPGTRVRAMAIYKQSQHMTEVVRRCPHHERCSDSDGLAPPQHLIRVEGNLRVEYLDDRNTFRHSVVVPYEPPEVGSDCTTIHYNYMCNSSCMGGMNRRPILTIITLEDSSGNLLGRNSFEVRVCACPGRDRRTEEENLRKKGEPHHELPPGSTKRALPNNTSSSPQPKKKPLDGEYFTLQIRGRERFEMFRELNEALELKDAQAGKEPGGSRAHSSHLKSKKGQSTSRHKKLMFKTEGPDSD

Consider `COC(=O)c1c(Cl)nn(C)c1S(=O)(=O)NC(=O)Nc1nc(OC)cc(OC)n1`, for which the outcome in [1], in assay [2], in assay [3], in assay [4], in [5] and in [6] was inactive. Further, the call in [7], in assay [8] and in assay [9] was inactive.
Usually AC50 stands for the concentration at which the activity in the assay is half-maximal. Turning to `CC(C)(c1ccc(O)cc1)c1ccc(O)cc1`, the AC50 in [1] was 62.2 µM (active); in assay [2], 44.2 µM (active) and 37.8 µM (active); in [3], 2.29 µM (active); in assay [4] it was 56.9 µM (active); in [7] it was 86.2 µM (active) and 100 µM (active) and 133 µM (active). Besides, the compound was called inactive in [1], in assay [2], in [3], in assay [4], in assay [5] and in assay [6]. Besides, the compound was classed as inactive in assay [7], in [8] and in assay [9].
As for `CCC(C)OC(=O)N1CCCCC1CCO` (stereo not drawn), the call in assay [1], in assay [2], in assay [3], in assay [4], in assay [5] and in assay [6] was inactive. The outcome in assay [7], in assay [8] and in assay [9] was inactive. Moreover, the AC50 in assay [5] was 44.4 µM (active).
In the case of `c1ccc2[nH]c(-c3cscn3)nc2c1`, the result in [1], in assay [2], in [3], in assay [4], in assay [5] and in assay [6] was inactive. Besides, the result in assay [8] and in assay [9] was inactive. Besides, the AC50 in assay [5] was 149 µM (active).
As for `O=C(O)C1(C(=O)Nc2ccc(Cl)cc2Cl)CC1`, the call in [1], in assay [2], in [3], in [4], in assay [6] and in assay [7] was inactive. The outcome in assay [8] and in assay [9] was inactive. Besides, the AC50 in [5] was 30.4 µM (active).
As for `C[C@]12CC[C@@H]3c4ccc(O)cc4C[C@@H](CCCCCCCCCS(=O)CCCC(F)(F)C(F)(F)F)[C@H]3[C@@H]1CC[C@@H]2O` (stereo partly drawn), the outcome in [1], in assay [2], in assay [3], in [4], in assay [5] and in assay [6] was inactive. For the same compound, the compound was called inactive in assay [7], in assay [8] and in assay [9].
In the case of `CC(C)(C)[C@@H](O)[C@@H](Cc1ccc(Cl)cc1)n1cncn1`, the call in assay [1], in assay [2], in assay [3], in assay [4], in [7] and in assay [8] was inactive. Also, the outcome in [9] was inactive. In addition, the values for the AC50 in [5] and in [6] were 13.4 µM (active) and 7.98 µM (active), respectively.
Regarding `CCNc1nc(N)nc(Cl)n1`, the compound was classed as inactive in [1], in assay [2], in assay [3], in assay [4], in assay [5] and in assay [6]. Moreover, the result in assay [7], in assay [8] and in [9] was inactive.
In the case of `CC(=O)S[C@@H]1CC2=CC(=O)CC[C@]2(C)[C@H]2CC[C@@]3(C)[C@@H](CC[C@@]34CCC(=O)O4)[C@H]12`, the call in assay [1], in assay [2], in assay [3], in [5], in assay [6] and in assay [7] was inactive. Besides, the AC50 in assay [3] is 7.76 µM (active); in assay [5] it was 100 µM (active); in assay [6], 15 µM (active); in assay [7] it was 27.6 µM (active) [middle of 4 runs]; in [8], 16.1 µM (active); in [9], 27.8 µM (active).
`CCCCCCC(C)OC(=O)COc1nc(F)c(Cl)c(N)c1Cl` (stereo not drawn): the call in assay [1], in assay [2], in [3], in assay [4], in assay [5] and in [6] was inactive. In addition, the result in [7] was inactive. In addition, the AC50 in assay [8] was 34.4 µM (active); in [9], 37.8 µM (active).
For the compound `COc1nc(C)nc(NC(=O)NS(=O)(=O)c2ccccc2OCCCl)n1`, the result in assay [1], in assay [2], in assay [3], in [4], in assay [5] and in assay [6] was inactive. For the same compound, the result in [7], in assay [8] and in [9] was inactive. Also, the AC50 in assay [5] was 6.85 µM (active).
Consider `C#C[C@]1(O)CC[C@H]2[C@@H]3CCC4=CC(=O)CC[C@@H]4[C@H]3CC[C@@]21CC`, for which the compound was classed as inactive in assay [1], in [2], in [3], in [4], in [5] and in [6]. Besides, the compound was classed as inactive in assay [7], in [8] and in assay [9]. The AC50 in assay [5] was 52.1 µM (active).
As for `COC(=O)c1cccc(C)c1S(=O)(=O)NC(=O)Nc1nc(OCC(F)(F)F)nc(N(C)C)n1`, the compound was classed as inactive in assay [1], in assay [2], in [3], in [4], in assay [6] and in [7]. The result in assay [8] and in assay [9] was inactive. Besides, the AC50 in [5] is 30.9 µM (active).
`O=C(c1ccc(O)cc1O)c1ccc(O)cc1O`: the AC50 was 46.5 µM (active) in assay [1] and 29.2 µM (active) in assay [8]. Further, the result in assay [1], in assay [2], in [3], in [4], in assay [5] and in [6] was inactive. Moreover, the compound was called inactive in assay [7] and in assay [9].
In the case of `CCCN(CCC)c1c([N+](=O)[O-])cc(C(F)(F)F)c(N)c1[N+](=O)[O-]`, the result in assay [1], in [2], in [3] and in [7] was inactive. For the same compound, the AC50 in [4] is 50 µM (active); in [5], 5.51 µM (active); in assay [6] it was 4.57 µM (active); in [8] it was 36.5 µM (active); in assay [9], 31.8 µM (active).
Turning to `CC(C)CCCCCCc1ccc(O)cc1`, the AC50 is 15.7 µM (active) in [1]; 15.8 µM (active) in [2]; 15.4 µM (active) in assay [3]; 11.1 µM (active) in assay [4]; 8.96 µM (active) and 11.1 µM (active) and 9.16 µM (active) in [5]; 17.4 µM (active) and 17.1 µM (active) in assay [6]. Also, the AC50 in [7] was 20.1 µM (active) and 20.3 µM (active); in [8] it was 9.54 µM (active); in [9] it was 9.68 µM (active). For the same compound, the compound was classed as inactive in assay [1], in assay [10], in assay [2], in [3], in assay [4] and in assay [5]. Further, the call in assay [6] and in assay [7] was inactive.
For `C[C@]12C[C@H](O)[C@H]3[C@@H](CCC4=CC(=O)CC[C@@]43C)[C@@H]1CC[C@@H]2C(=O)CO`, the outcome in assay [1], in assay [2], in assay [3], in assay [4], in [5] and in [6] was inactive. In addition, the result in [7], in [8] and in assay [9] was inactive.
